Records with an inconclusive call do not appear. Active and inactive are the calls of the source. Unless noted, calls follow the shape of the dose curve; as a rule, active = well fitted curve in the direction sought with a large enough effect; inconclusive = small, poorly fitted or top-dose-only effect, or another doubt; inactive = no such curve, though single readings can be large; an effect the other way counts as inactive or inconclusive.
Assays:
[1] = target: Lysosomal acid glucosylceramidase (Homo sapiens) (UniProt P04062); assay: Glucocerebrosidase-p2 (AID 348; in the data active = potency below about 10 µM; also: potency is read from the fitted curve at half-maximal effect); details: purified GBA, blue fluorogenic substrate, 40 min
Lysosomal acid glucosylceramidase (Homo sapiens), sequence (P04062 whole entry, looked up): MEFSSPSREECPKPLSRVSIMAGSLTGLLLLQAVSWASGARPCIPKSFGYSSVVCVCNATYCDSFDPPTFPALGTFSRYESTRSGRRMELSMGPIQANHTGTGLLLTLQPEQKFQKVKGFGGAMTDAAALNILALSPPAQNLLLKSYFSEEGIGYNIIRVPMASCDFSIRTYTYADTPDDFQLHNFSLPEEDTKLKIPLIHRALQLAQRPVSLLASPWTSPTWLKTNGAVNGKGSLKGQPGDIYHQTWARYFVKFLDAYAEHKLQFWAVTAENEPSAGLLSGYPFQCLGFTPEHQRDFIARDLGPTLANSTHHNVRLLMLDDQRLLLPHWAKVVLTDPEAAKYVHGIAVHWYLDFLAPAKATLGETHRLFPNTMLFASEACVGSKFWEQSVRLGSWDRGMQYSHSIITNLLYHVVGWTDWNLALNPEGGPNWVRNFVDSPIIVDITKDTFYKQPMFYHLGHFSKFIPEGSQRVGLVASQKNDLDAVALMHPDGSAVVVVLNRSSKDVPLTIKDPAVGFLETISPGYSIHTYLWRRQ
Procedure, shortened: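 Normal human glucocerebrosidase (0.2 nM) with blue fluorogenic substrate (80 uM final) in citrate/phosphate pH 5.9 with 10mM sodium taurocholate, 0.01% tween-20; 40 min RT, NaOH/glycine stop; fluorescence Ex 365/Em 440; AC50 from a titration from 0.6 nM upwards.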

[2] = AP1 Signaling Pathway (AID 357; active = well fitted curve in either direction with a large enough effect, not every such curve was filed as active;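 also: ME-180 reporter cells stimulated with EGF at its EC50 level; % is scaled to controls: 0 for no effect and ±100 for the full control effect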); details: ME-180 AP-1-bla reporter, EGF-induced, beta-lactamase ratio, 5 h; at 7.69 µM (top of the series) unless noted
Procedure, shortened: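 Titration-series screen for positive or negative modulators of EC50 EGF-induced signaling in ME-180 cells carrying an AP-1-driven beta-lactamase reporter. After 5 hours at 37 degrees Celsius, CCF4 460nm/530nm emission ratio gave %Activity; AC50 values derived.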

[3] = target: Cytochrome P450 1A2 (Homo sapiens) (UniProt P05177); assay: p450-cyp1a2 (AID 410; calls by dose curve; also: potency is read from the fitted curve at half-maximal effect;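 as to activity change, negative = inhibition: -100% = full effect of reference inhibitor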)
Cytochrome P450 1A2 (Homo sapiens), sequence (P05177 whole entry, looked up): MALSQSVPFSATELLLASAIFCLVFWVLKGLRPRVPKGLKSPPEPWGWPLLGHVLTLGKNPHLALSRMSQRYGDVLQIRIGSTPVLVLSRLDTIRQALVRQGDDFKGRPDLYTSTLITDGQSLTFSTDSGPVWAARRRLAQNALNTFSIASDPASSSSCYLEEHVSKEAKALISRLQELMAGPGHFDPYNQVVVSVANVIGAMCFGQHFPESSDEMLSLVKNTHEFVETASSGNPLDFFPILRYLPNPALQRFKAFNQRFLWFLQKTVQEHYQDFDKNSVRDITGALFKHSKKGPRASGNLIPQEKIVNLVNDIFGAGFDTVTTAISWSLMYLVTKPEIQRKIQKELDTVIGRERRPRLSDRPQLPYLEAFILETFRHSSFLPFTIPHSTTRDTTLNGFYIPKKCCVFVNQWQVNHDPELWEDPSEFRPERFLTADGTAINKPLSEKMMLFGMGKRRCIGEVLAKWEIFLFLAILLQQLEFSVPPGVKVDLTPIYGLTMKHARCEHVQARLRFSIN
Procedure, shortened: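 20nM CYP1A2, 100uM Luciferin-ME (=Km), 100mM KPO4; cpd 10 min RT; +NADPH regen, 60 min RT; stop/detect 20 min; luminescence. Normalized to furafylline 57 uM = full inhibition.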

[4] = target: Glucocorticoid receptor (Homo sapiens) (UniProt P04150); assay: GR-GFP Redistribution (AID 450;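 active = compounds whose dose series gives a full or clear partial fitted curve of increased nuclear translocation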; also: potency is read from the fitted curve at half-maximal effect); details: U2OS GR-GFP nuclear translocation, laser cytometry, 2 h
Glucocorticoid receptor (Homo sapiens), sequence (P04150 whole entry, looked up, the tested form may be a part): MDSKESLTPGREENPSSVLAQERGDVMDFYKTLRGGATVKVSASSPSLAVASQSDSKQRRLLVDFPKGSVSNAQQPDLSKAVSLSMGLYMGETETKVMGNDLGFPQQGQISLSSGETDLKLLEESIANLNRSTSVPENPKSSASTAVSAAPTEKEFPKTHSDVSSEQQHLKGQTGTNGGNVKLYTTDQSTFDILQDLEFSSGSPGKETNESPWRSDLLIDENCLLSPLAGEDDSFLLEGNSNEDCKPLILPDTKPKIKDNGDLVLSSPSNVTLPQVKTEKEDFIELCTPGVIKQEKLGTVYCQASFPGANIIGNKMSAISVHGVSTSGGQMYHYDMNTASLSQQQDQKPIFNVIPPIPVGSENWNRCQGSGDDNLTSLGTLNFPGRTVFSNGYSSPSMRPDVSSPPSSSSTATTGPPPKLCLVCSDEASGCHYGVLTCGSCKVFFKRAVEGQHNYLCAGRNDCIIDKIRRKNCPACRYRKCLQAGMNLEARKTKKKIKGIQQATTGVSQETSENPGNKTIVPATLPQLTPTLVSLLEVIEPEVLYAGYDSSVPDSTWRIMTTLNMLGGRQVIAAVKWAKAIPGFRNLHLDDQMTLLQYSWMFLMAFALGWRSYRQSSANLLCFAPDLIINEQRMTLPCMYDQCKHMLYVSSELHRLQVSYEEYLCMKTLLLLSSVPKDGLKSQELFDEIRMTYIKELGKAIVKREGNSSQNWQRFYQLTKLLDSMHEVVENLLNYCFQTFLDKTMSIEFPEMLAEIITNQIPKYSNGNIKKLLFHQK

[5] = target: Glucocorticoid receptor (Homo sapiens) (UniProt P04150); assay: GR-EFC Redistribution (AID 451; calls by dose curve; also: potency is read from the fitted curve at half-maximal effect); details: CHO-K1 GR-EFC translocation, beta-gal luminescence, 2 h
Procedure, shortened: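 Translocation of GR-ED fusion to nuclear EA restores b-gal, read by luminescence after 1 h room-temperature detection. Engineered CHO-K1 biosensor cells, 1,000/well, exposed 2 h at 37 C to titrations up to 46 uM final.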

[6] = target: 3',5'-cyclic-AMP phosphodiesterase 4B (Homo sapiens) (UniProt Q07343); assay: qHTS Assay for Inhibitors of PDE-IV (AID 607; active = well fitted activation curve with a large enough effect in the main read-out, with a control signal flat, not every such curve was filed as active; also: % of control where 0% means no effect)
3',5'-cyclic-AMP phosphodiesterase 4B (Homo sapiens), sequence (Q07343 whole entry, looked up): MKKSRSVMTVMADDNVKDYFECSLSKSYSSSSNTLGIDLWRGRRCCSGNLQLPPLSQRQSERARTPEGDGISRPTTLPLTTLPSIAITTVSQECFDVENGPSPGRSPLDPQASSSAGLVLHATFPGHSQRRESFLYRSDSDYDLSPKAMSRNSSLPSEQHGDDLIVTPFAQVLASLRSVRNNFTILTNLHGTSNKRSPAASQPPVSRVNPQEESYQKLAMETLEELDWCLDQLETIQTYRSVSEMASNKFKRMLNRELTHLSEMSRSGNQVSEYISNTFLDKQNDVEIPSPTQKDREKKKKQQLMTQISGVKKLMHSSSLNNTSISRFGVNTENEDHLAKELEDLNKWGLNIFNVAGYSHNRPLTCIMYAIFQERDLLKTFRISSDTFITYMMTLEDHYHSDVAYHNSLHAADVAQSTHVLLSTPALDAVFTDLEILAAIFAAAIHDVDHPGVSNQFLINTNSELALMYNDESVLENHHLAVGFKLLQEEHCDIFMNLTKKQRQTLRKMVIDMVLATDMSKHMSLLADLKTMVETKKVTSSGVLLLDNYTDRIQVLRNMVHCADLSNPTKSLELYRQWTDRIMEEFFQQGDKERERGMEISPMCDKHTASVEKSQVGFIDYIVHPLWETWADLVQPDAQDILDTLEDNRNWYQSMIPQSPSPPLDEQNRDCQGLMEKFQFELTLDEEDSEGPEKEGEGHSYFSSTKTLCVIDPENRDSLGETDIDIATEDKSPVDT
Procedure, shortened: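 ACTOne HEK293 cells carry a modified cAMP-gated CNG channel and express endogenous PDE4; plated 1000 cells/well, compounds up to 22.9 uM final. Membrane-potential dye fluorescence (ex 535/em 590) was read; parental cells received 10 uM forskolin + 100 uM RO 20-1724.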

[7] = target: Cytochrome P450 2C9 (Homo sapiens) (UniProt P11712); assay: qHTS Assay for Inhibitors and Substrates of Cytochrome P450 2C9 (AID 883); also: potency is read from the fitted curve at half-maximal effect; nearly all actives have a fitted effect of over 60% in size
Procedure, shortened: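 Turnover of Luciferin-H (100uM, KM) by 10nM human CYP2C9 was measured over 60 min at 37C with NADPH regeneration; inhibitors and some substrates reduce luminescence. Data normalized to sulphaphenazole 57uM.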

[8] = target: Cytochrome P450 3A4 (Homo sapiens) (UniProt P08684); assay: qHTS Assay for Activators of Cytochrome P450 3A4 (AID 885); also: nearly all actives have a fitted effect of over 65% in size
Cytochrome P450 3A4 (Homo sapiens), sequence (P08684 whole entry, looked up): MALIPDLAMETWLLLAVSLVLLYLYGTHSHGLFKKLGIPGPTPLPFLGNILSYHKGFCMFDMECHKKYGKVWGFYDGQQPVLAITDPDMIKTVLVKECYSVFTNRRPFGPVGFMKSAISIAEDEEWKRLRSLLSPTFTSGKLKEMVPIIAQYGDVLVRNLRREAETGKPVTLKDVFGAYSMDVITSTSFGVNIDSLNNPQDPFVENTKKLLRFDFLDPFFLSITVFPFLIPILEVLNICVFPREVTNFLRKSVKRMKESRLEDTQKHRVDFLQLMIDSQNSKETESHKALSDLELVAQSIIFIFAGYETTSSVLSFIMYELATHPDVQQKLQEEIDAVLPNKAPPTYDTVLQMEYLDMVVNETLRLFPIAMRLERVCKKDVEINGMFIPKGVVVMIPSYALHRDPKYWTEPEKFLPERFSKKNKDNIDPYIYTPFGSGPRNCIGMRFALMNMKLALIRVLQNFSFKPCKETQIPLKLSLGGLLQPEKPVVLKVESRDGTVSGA
Procedure, shortened: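 CYP3A4 activity: Luciferin-PPXE O-dealkylation, 25uM substrate, 200mM KPO4, RT throughout. Read-out is luciferase luminescence; higher values reflect activation.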

[9] = qHTS Assay for Lipid Storage Modulators (AID 1519; calls by dose curve); details: Drosophila S3 cells, BODIPY lipid droplet/cell ratio, laser cytometry, cells loaded with oleic acid; for activity change, negative = inhibition: at 57.5 µM (top of the series)
Procedure, shortened: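 Cells seeded at 5,000 per well were treated with compounds over a concentration series and loaded with oleic acid (400 uM, as added). Lipid droplet fluorescence (488 nm excitation, 500-530 nm channel) was read by laser-scanning cytometry and normalized to 20 uM Triacsin C.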

[10] = Confirmatory qHTS for small molecule stabilizers of the endoplasmic reticulum resident proteome: Secreted ER Calcium Modulated Protein (SERCaMP) assay (AID 1508628); also: nearly all actives have a fitted effect of over 40% in size; also: potency is read from the fitted curve at half-maximal effect
Procedure, shortened: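 GLuc-SERCaMP-expressing SH-SY5Y cells, pretreated 16 h with compound, are challenged with thapsigargin to empty ER calcium stores; after 4 h, coelenterazine is added directly to the medium and luminescence is imaged.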

[11] = Cell Viability qHTS for small molecule stabilizers of the endoplasmic reticulum resident proteome (AID 1508629); details: cell viability counter-screen, 100 nM thapsigargin for final 4 h;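 also: human SH-SY5Y neuroblastoma cells carrying the GLuc-SERCaMP reporter; compound exposure about 46 h in total before the viability read; % is scaled to controls: 0 for no effect and ±100 for the full control effect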
[12] = target: Mitogen-activated protein kinase 10 (Mus musculus) (UniProt Q61831); assay: JNK3 AlphaScreen Assay (AID 530; active = well fitted curve in either direction with a large enough effect, not every such curve was filed as active;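 also: kinase came from lysate of stimulated human HepG2 cells; signal reports phosphorylation of biotinylated GST-cJun 1-79 at Ser73 with 10 µM ATP; % is scaled to controls: 0 for no effect and ±100 for the full control effect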)
Procedure, shortened: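 Kinase buffer: 20 mM Tris-HCl pH 7.6, 10 mM MgCl2, 1 mM DTT, 0.1 mM Na3VO4, 0.01% Tween-20; ATP 10 uM. Substrate biotin-GST-cJun(1-79), enzyme from activated HepG2 lysates. Detection by Ser73 phospho-antibody AlphaScreen.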

[13] = target: Dual specificity protein kinase CLK4 (Homo sapiens) (UniProt Q9HAZ1); assay: qHTS Assay for Inhibitors of CDC-like Kinase 4 (ADP-Glo Assay) (AID 1771); also: % is scaled to controls: 0 for no effect and ±100 for the full control effect; nearly all actives have a fitted effect of over 70% in size
Dual specificity protein kinase CLK4 (Homo sapiens), sequence (Q9HAZ1 whole entry, looked up): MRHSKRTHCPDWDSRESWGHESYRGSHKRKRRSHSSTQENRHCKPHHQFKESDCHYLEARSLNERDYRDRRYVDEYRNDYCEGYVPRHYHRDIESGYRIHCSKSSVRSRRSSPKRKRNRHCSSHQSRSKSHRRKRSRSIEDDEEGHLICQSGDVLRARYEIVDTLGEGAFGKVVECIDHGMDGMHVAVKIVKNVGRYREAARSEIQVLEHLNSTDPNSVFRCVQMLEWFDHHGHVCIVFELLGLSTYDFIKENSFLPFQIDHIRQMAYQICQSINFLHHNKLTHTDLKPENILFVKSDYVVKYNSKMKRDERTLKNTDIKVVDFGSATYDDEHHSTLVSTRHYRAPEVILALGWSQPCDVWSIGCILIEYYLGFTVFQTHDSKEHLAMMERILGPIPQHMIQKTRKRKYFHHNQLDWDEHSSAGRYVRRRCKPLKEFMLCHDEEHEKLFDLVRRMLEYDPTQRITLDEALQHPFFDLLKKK
Procedure, shortened: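 25 nM Clk4, 100 uM RS peptide, 1 uM ATP (final); 2 mM MgCl2, 0.5 mM EGTA, 2.5 mM DTT, 0.01% Triton X-100; 1 hr RT. ADP-Glo readout: ATP depletion 45 min, conversion/luciferase 30 min, luminescence.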

[14] = target: Dual specificity protein kinase CLK4 (Homo sapiens) (UniProt Q9HAZ1); assay: qHTS Assay for Inhibitors of CDC-like Kinase 4 (ADP-FP Assay) (AID 1795); also: % is scaled to controls: 0 for no effect and ±100 for the full control effect; nearly all actives have a fitted effect of over 60% in size
Procedure, shortened: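 Recombinant human Clk4 (6.25 nM) phosphorylated RS repeat peptide (100 uM) with 1 uM ATP in Tris pH 7.5/MgCl2/EGTA/DTT/Triton buffer for one hour. ADP was quantified by Transcreener competitive fluorescence polarization against an ADP calibration curve.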

[15] = target: Ubiquitin carboxyl-terminal hydrolase 1 (Homo sapiens) (UniProt O94782); assay: Inhibitors of USP1/UAF1: Pilot qHTS (AID 504865);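 also: rhodamine fluorescence freed from ubiquitin-rhodamine substrate followed over time; top concentration of the series differs between compounds; % is scaled to controls: 0 for no effect and ±100 for the full control effect; nearly all actives have a fitted effect of over 35% in size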
Ubiquitin carboxyl-terminal hydrolase 1 (Homo sapiens), sequence (O94782 whole entry, looked up): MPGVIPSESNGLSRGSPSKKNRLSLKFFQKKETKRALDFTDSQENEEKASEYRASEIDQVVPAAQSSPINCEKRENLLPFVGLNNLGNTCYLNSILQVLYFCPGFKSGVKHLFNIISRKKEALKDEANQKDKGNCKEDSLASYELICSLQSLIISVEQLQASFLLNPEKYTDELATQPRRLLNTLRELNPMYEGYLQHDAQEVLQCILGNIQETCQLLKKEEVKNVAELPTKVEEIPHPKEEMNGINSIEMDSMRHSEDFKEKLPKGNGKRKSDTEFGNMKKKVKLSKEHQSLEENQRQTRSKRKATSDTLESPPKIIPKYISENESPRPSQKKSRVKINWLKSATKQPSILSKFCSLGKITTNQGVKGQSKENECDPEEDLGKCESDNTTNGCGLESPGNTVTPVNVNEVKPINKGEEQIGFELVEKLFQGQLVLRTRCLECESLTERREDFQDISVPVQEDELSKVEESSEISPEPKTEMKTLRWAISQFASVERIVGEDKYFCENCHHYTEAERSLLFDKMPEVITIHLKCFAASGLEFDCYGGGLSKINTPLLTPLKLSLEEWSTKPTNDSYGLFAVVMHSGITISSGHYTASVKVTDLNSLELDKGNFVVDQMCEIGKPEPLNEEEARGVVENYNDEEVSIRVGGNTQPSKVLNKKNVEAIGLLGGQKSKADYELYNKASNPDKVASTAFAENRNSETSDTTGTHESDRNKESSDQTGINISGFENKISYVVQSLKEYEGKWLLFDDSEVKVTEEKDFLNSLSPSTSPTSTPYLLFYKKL
Procedure, shortened: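 USP1/UAF1 complex (1nM) preincubated with compound 15 min at room temperature, then Ub-Rho substrate (150nM final) added. Fluorescence read kinetically at 480/540 nm, 6 reads every 60 seconds. Buffer: 50mM HEPES pH 7.8, 0.5mM EDTA, 0.1 mg/ml BSA, 1mM TCEP, 0.01% Tween-20.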

[16] = Counterscreen qHTS for small molecule stabilizers of the endoplasmic reticulum resident proteome: GLuc-NoTag assay (AID 1508627);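 also: SH-SY5Y cells given compound then 100 nM thapsigargin to empty ER calcium; 0% = thapsigargin alone and -100% = DMSO vehicle control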
Procedure, shortened: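 Counterscreen line: SH-SY5Y-GLuc-NoTag cells, treated with compound 19 hr before a 4 hr, 100 nM thapsigargin calcium depletion. Secreted Gaussia luciferase in the medium was measured by luminescence after coelenterazine was added (0.07x final), with cells unlysed.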

[17] = Stat Signaling Pathway (AID 446; active = well fitted curve in either direction with a large enough effect, not every such curve was filed as active;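 also: ME-180 cervical cancer cells given 40 pM IL-6 alongside compound; SIE-controlled beta-lactamase reporter measured as 460/530 nm FRET emission ratio; % is scaled to controls: 0 for no effect and ±100 for the full control effect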); details: ME-180 (cervical carcinoma) SIE beta-lactamase reporter, IL-6 stimulated, 5 h; at 7.69 µM (top of the series) unless noted
Procedure, shortened: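 Compound effects on IL-6-induced STAT reporter activity were measured in ME-180 cells. After overnight culture, cells were co-treated with 40 pM IL-6 for 5 hrs before beta-lactamase substrate loading at room temperature.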

[18] = NFAT Signaling Pathway (AID 444; active = well fitted curve in either direction with a large enough effect, not every such curve was filed as active); details: Jurkat NFAT-bla M1, carbachol, beta-lactamase ratio, 5 h; at 7.69 µM (top of the series) unless noted
Procedure, shortened: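 Read-out: CCF4 FRET ratio (460 nm/530 nm) after 1 h RT dye loading, used for %activity and AC50 from titration series. Cells: Jurkat NFAT-β-lactamase/M1 line, treated with compound plus 1 uM carbachol for 5 h, 37 °C.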

[19] = Confirmation and Secondary Assay for Modulators of Hemoglobin Beta Chain Splicing at IVS2 654 locus (AID 910);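 also: HeLa cells stably carrying EGFP split by mutant beta-globin IVS2-654 intron; per-well total GFP intensity by laser scanning cytometry after 2-day treatment; % of control where 0% means no effect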
Procedure, shortened: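 Readout: per-well total peak green fluorescence (488 nm ex, 500–520 nm em) from objects 5–250 µm, reflecting correct splicing of an EGFP-654 reporter. Compounds were applied for 2 days at 37 °C to overnight-plated HeLa EGFP-654 cells; controls were DMSO and 500 nM IVS2-654 PNA.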

[20] = Confirmation and Secondary Assay for Modulators of Hemoglobin Beta Chain Splicing at IVS2 705 locus (AID 930);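 also: HeLa cells stably expressing the EGFP-705 splicing reporter; GFP fluorescence per well restored by corrected splicing of the IVS2-705 intron in EGFP; % of control where 0% means no effect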
Procedure, shortened: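 HeLa EGFP-705 reporter; 500 cells/well, o/n 37C 5% CO2; cpd 2 d; 488 ex/500-520 em laser scan; total peak GFP intensity/well. Ref: 500 nM […] antisense PNA.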

[21] = target: Cytochrome P450 3A4 (Homo sapiens) (UniProt P08684); assay: qHTS Assay for Inhibitors and Substrates of Cytochrome P450 3A4 (AID 884); also: potency is read from the fitted curve at half-maximal effect; nearly all actives have a fitted effect of over 50% in size
Procedure, shortened: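 Luminescent readout of luciferin produced by CYP3A4 (20 nM) dealkylation of Luciferin-PPXE, 25 uM (its KM). NADPH-driven reaction ran 60 min at RT after 10 min compound preincubation; data scaled to 57 uM ketoconazole as 100% inhibition.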

[22] = target: Dual specificity protein kinase CLK4 (Homo sapiens) (UniProt Q9HAZ1); assay: qHTS Assay for Inhibitors of CDC-like Kinase 4 (Kinase-Glo Assay) (AID 1770); also: % is scaled to controls: 0 for no effect and ±100 for the full control effect; nearly all actives have a fitted effect of over 65% in size
Procedure, shortened: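 Recombinant human Clk4 (25 nM) phosphorylated RS repeat peptide (100 uM) with 1 uM ATP in Tris pH 7.5/MgCl2/EGTA/DTT/Triton buffer for 4.5 h at room temperature. Residual ATP was quantified by Kinase-Glo luciferase luminescence.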

[23] = target: Cytochrome P450 2D6 (Homo sapiens) (UniProt P10635); assay: qHTS Assay for Inhibitors and Substrates of Cytochrome P450 2D6 (AID 891); also: potency is read from the fitted curve at half-maximal effect; nearly all actives have a fitted effect of over 60% in size
Cytochrome P450 2D6 (Homo sapiens), sequence (P10635 whole entry, looked up): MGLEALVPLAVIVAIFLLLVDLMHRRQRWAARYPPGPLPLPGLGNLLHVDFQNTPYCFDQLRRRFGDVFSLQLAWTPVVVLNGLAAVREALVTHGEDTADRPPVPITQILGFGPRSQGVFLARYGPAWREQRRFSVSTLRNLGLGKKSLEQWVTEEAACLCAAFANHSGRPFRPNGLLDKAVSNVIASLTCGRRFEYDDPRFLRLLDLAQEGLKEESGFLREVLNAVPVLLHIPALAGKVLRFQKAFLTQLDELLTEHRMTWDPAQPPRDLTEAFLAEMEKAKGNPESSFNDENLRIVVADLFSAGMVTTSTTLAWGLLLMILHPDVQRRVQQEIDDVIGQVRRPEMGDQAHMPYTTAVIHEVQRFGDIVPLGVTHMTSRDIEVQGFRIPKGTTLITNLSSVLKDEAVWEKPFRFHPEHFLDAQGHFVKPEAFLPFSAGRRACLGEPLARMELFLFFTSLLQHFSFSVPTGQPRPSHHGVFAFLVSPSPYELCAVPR
Procedure, shortened: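 Luminescent read-out of luciferin formed by 5 nM human CYP2D6 demethylating 30 uM Luciferin-ME EGE (Km level) over 60 min at room temperature after NADPH regeneration addition. Data normalized to full inhibition by 1.43 uM quinidine.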

[24] = measured here: cell count channel max response
[25] = measured here: lipid channel max response

COc1ccc(-c2nc3cnc(N4CCNCC4)nc3n(CCc3ccccc3)c2=O)cc1
-12.2%: max response [9, 25]
active: activity change, negative = inhibition [2] 111% [activator] | Potency [3] 15.8 µM | Potency [7] 3.98 µM
inactive: Potency [1] > 11.4 µM | Potency [4] > 9.22 µM | Potency [5] > 46 µM | Potency [6] | Potency [8] | activity change, negative = inhibition [9] -10.5% | Potency [10]
-3.35%: max response [9, 24]

O=C(CCCN1C(=O)c2cccc3cccc(c23)C1=O)N1CCN(Cc2ccc3c(c2)OCO3)CC1
active: Potency [10] 27.3 µM
inactive: max response [11] -13.9%

CN1CCN(c2ncc3nc(-c4cccs4)c(=O)n(-c4ccccc4)c3n2)CC1
18.9%: max response [9, 25]
active: Potency [3] 3.16 µM
inactive: Potency [1] > 11.4 µM | Potency [4] > 9.22 µM | Potency [5] > 46 µM | outcome [12] | Potency [6] | Potency [8] | activity change, negative = inhibition [9] -0.619% | Potency [13] | Potency [14] | Potency [15] | Potency [16]
22.3%: max response [9, 24]

O=c1c(CCc2ccccc2)nc2cnc(N3CCNCC3)nc2n1Cc1ccc(F)cc1
active: Potency [3] 10 µM
11.7%: max response [9, 25]
12.8%: max response [9, 24]
inactive: activity change, negative = inhibition [2] -10.5% | activity, negative = inhibition [17] 16.5% | Potency [4] > 9.22 µM | Potency [5] > 46 µM | outcome [12] | activity change, negative = inhibition [9] 2.57% | Potency [10] | max response [11] -14.8%

N#Cc1cccc(-c2nc(N3CCNCC3)c3ccccc3n2)c1
6.46%: max response [9, 24]
11.8%: max response [9, 25]
active: Potency [3] 2.51 µM | Potency [10] 11.2 µM
inactive: Potency [1] > 11.4 µM | activity change, negative = inhibition [2] 5.75% | activity change, negative = inhibition [18] 10.9% | activity, negative = inhibition [17] 11.7% | Potency [4] > 46 µM | Potency [5] > 46 µM | outcome [12] | Potency [6] | Potency [8] | outcome [19] | outcome [20] | activity change, negative = inhibition [9] 6.61% | Potency [15]

O=S(=O)(c1ccccc1)N1CCC[C@@]2(CCN(c3ccncc3)C2)C1
active: Potency [21] 3.98 µM
4.65%: max response [9, 24]
inactive: Potency [1] > 11.4 µM | activity change, negative = inhibition [2] -6.47% | Potency [3] | activity, negative = inhibition [17] 0.894% | Potency [5] > 46 µM | outcome [12] | Potency [6] | Potency [8] | activity change, negative = inhibition [9] 0.287% | Potency [16]
6.49%: max response [9, 25]

Cn1cc(-c2nc3cncnc3n(-c3ccccc3)c2=O)c2ccccc21
inactive: Potency [1] > 11.4 µM | activity, negative = inhibition [17] -2.15% | Potency [4] > 9.22 µM | Potency [5] > 46 µM | Potency [8] | Potency [22] | Potency [13] | Potency [14] | Potency [15] | Potency [16]
active: Potency [3] 1.58 µM

c1ccc2c(N3CCNCC3)nc(-c3ccc4c(c3)OCO4)nc2c1
inactive: Potency [1] > 11.4 µM | activity change, negative = inhibition [2] 14.9% | activity change, negative = inhibition [18] 11.9% | activity, negative = inhibition [17] 7.14% | outcome [12] | Potency [6] | Potency [8] | outcome [19] | outcome [20] | Potency [15]
active: Potency [3] 12.6 µM | Potency [21] 7.94 µM | Potency [23] 3.16 µM | Potency [10] 20 µM

Source: PubChem BioAssay (NCATS)
